In article PMC8384837, “Expanding the binding specificity for RNA recognition by a PUF domain”:

How the values were obtained:
Experiment in all cases: yeast three-hybrid, YBZ-1, SC-Leu-His + 0.5 mM 3-AT, 4 days
Details in all cases: tags: N-Gal4 AD-HA kept; label: inside an RPR1-promoter hybrid RNA with tandem MS2 sites; ssRNA
PUM1 PUF domain R5-RRH = PUM1 PUF domain R5-RRH (Homo sapiens, UniProt Q14671 828-1176, C1007R;Q1011H)
Method in brief: (§1)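 Each repeat of the Pumilio-1 PUF domain was randomized at its three base-contacting residues, and these libraries were co-expressed from a centromeric plasmid with matching RNA elements in strain YBZ-1. After four days on SC-Leu (input) or SC-Leu-His + 0.5 mM 3-AT (selection), the repeat regions were PCR-amplified and Illumina-sequenced. The interaction score compares variant frequency between input and selection as a log change, computed in log2 with a pseudocount of 1 for absent variants.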

PUM1 PUF domain R5-GVQ = PUM1 PUF domain R5-GVQ (Homo sapiens, UniProt Q14671 828-1176, C1007G;R1008V)
Method in brief: as §1

PUM1 PUF domain R5-ESE = PUM1 PUF domain R5-ESE (Homo sapiens, UniProt Q14671 828-1176, C1007E;R1008S;Q1011E)
Method in brief: as §1

PUM1 PUF domain R4-APC = PUM1 PUF domain R4-APC (Homo sapiens, UniProt Q14671 828-1176, N971A;H972P;Q975C)
Method in brief: as §1

PUM1 PUF domain R4-DHQ = PUM1 PUF domain R4-DHQ (Homo sapiens, UniProt Q14671 828-1176, N971D)
Method in brief: as §1

PUM1 PUF domain R4-CRG = PUM1 PUF domain R4-CRG (Homo sapiens, UniProt Q14671 828-1176, N971C;H972R;Q975G)
Method in brief: as §1

PUM1 PUF domain R4-HNL = PUM1 PUF domain R4-HNL (Homo sapiens, UniProt Q14671 828-1176, N971H;H972N;Q975L)
Method in brief: as §1

PUM1 PUF domain R4-DWS = PUM1 PUF domain R4-DWS (Homo sapiens, UniProt Q14671 828-1176, N971D;H972W;Q975S)
Method in brief: as §1

PUM1 PUF domain R5-RHA = PUM1 PUF domain R5-RHA (Homo sapiens, UniProt Q14671 828-1176, C1007R;R1008H;Q1011A)
Method in brief: as §1

PUM1 PUF domain R5-LYS = PUM1 PUF domain R5-LYS (Homo sapiens, UniProt Q14671 828-1176, C1007L;R1008Y;Q1011S)
Method in brief: as §1

PUM1 PUF domain R3-MRY = PUM1 PUF domain R3-MRY (Homo sapiens, UniProt Q14671 828-1176, C935M;Q939Y)
Method in brief: as §1

PUM1 PUF domain R3-QCD = PUM1 PUF domain R3-QCD (Homo sapiens, UniProt Q14671 828-1176, C935Q;R936C;Q939D)
Method in brief: as §1

PUM1 PUF domain R3-APD = PUM1 PUF domain R3-APD (Homo sapiens, UniProt Q14671 828-1176, C935A;R936P;Q939D)
Method in brief: as §1

PUM1 PUF domain R3-IWD = PUM1 PUF domain R3-IWD (Homo sapiens, UniProt Q14671 828-1176, C935I;R936W;Q939D)
Method in brief: as §1

PUM1 PUF domain R8-RWW = PUM1 PUF domain R8-RWW (Homo sapiens, UniProt Q14671 828-1176, N1122R;Y1123W;Q1126W)
Method in brief: as §1

PUM1 PUF domain R8-QFC = PUM1 PUF domain R8-QFC (Homo sapiens, UniProt Q14671 828-1176, N1122Q;Y1123F;Q1126C)
Method in brief: as §1

PUM1 PUF domain R1-GYR = PUM1 PUF domain R1-GYR (Homo sapiens, UniProt Q14671 828-1176, S863G;R864Y;Q867R)
Method in brief: as §1

PUM1 PUF domain R3-RRA = PUM1 PUF domain R3-RRA (Homo sapiens, UniProt Q14671 828-1176, C935R;Q939A)
Method in brief: as §1

PUM1 PUF domain R4-VGY = PUM1 PUF domain R4-VGY (Homo sapiens, UniProt Q14671 828-1176, N971V;H972G;Q975Y)
Method in brief: as §1

PUM1 PUF domain R1-KYQ = PUM1 PUF domain R1-KYQ (Homo sapiens, UniProt Q14671 828-1176, S863K;R864Y)
Method in brief: as §1

PUM1 PUF domain R4-APC, sequence (Q14671 828-1176 N971A/H972P/Q975C): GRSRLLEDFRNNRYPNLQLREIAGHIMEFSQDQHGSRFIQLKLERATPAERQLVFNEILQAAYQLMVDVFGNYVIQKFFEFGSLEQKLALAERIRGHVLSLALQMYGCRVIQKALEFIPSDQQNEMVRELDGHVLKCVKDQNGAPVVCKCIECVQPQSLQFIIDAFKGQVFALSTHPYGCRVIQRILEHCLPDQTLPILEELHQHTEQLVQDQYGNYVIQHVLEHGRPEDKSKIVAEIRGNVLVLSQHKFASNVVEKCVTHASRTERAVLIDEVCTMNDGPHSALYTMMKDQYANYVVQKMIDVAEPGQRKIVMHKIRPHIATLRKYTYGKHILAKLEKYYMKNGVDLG
PUM1 PUF domain R4-DWS, sequence (Q14671 828-1176 N971D/H972W/Q975S): as the sequence (Q14671 828-1176 N971A/H972P/Q975C) above, with A144D, P145W, C148S counted along it
PUM1 PUF domain R5-RHA, sequence (Q14671 828-1176 C1007R/R1008H/Q1011A): as the sequence (Q14671 828-1176 N971A/H972P/Q975C) above, with A144N, P145H, C148Q, C180R, R181H, Q184A counted along it
PUM1 PUF domain R5-RRH, sequence (Q14671 828-1176 C1007R/Q1011H): as the sequence (Q14671 828-1176 N971A/H972P/Q975C) above, with A144N, P145H, C148Q, C180R, Q184H counted along it
PUM1 PUF domain R3-MRY, sequence (Q14671 828-1176 C935M/Q939Y): as the sequence (Q14671 828-1176 N971A/H972P/Q975C) above, with C108M, Q112Y, A144N, P145H, C148Q counted along it
PUM1 PUF domain R4-CRG, sequence (Q14671 828-1176 N971C/H972R/Q975G): as the sequence (Q14671 828-1176 N971A/H972P/Q975C) above, with A144C, P145R, C148G counted along it
PUM1 PUF domain R3-APD, sequence (Q14671 828-1176 C935A/R936P/Q939D): as the sequence (Q14671 828-1176 N971A/H972P/Q975C) above, with C108A, R109P, Q112D, A144N, P145H, C148Q counted along it
PUM1 PUF domain R4-DHQ, sequence (Q14671 828-1176 N971D): as the sequence (Q14671 828-1176 N971A/H972P/Q975C) above, with A144D, P145H, C148Q counted along it
PUM1 PUF domain R5-GVQ, sequence (Q14671 828-1176 C1007G/R1008V): as the sequence (Q14671 828-1176 N971A/H972P/Q975C) above, with A144N, P145H, C148Q, C180G, R181V counted along it
PUM1 PUF domain R4-HNL, sequence (Q14671 828-1176 N971H/H972N/Q975L): as the sequence (Q14671 828-1176 N971A/H972P/Q975C) above, with A144H, P145N, C148L counted along it
PUM1 PUF domain R1-GYR, sequence (Q14671 828-1176 S863G/R864Y/Q867R): as the sequence (Q14671 828-1176 N971A/H972P/Q975C) above, with S36G, R37Y, Q40R, A144N, P145H, C148Q counted along it
PUM1 PUF domain R8-RWW, sequence (Q14671 828-1176 N1122R/Y1123W/Q1126W): as the sequence (Q14671 828-1176 N971A/H972P/Q975C) above, with A144N, P145H, C148Q, N295R, Y296W, Q299W counted along it
PUM1 PUF domain R5-LYS, sequence (Q14671 828-1176 C1007L/R1008Y/Q1011S): as the sequence (Q14671 828-1176 N971A/H972P/Q975C) above, with A144N, P145H, C148Q, C180L, R181Y, Q184S counted along it
PUM1 PUF domain R1-KYQ, sequence (Q14671 828-1176 S863K/R864Y): as the sequence (Q14671 828-1176 N971A/H972P/Q975C) above, with S36K, R37Y, A144N, P145H, C148Q counted along it
PUM1 PUF domain R3-IWD, sequence (Q14671 828-1176 C935I/R936W/Q939D): as the sequence (Q14671 828-1176 N971A/H972P/Q975C) above, with C108I, R109W, Q112D, A144N, P145H, C148Q counted along it
PUM1 PUF domain R3-QCD, sequence (Q14671 828-1176 C935Q/R936C/Q939D): as the sequence (Q14671 828-1176 N971A/H972P/Q975C) above, with C108Q, R109C, Q112D, A144N, P145H, C148Q counted along it
PUM1 PUF domain R4-VGY, sequence (Q14671 828-1176 N971V/H972G/Q975Y): as the sequence (Q14671 828-1176 N971A/H972P/Q975C) above, with A144V, P145G, C148Y counted along it
PUM1 PUF domain R8-QFC, sequence (Q14671 828-1176 N1122Q/Y1123F/Q1126C): as the sequence (Q14671 828-1176 N971A/H972P/Q975C) above, with A144N, P145H, C148Q, N295Q, Y296F, Q299C counted along it
PUM1 PUF domain R5-ESE, sequence (Q14671 828-1176 C1007E/R1008S/Q1011E): as the sequence (Q14671 828-1176 N971A/H972P/Q975C) above, with A144N, P145H, C148Q, C180E, R181S, Q184E counted along it
PUM1 PUF domain R3-RRA, sequence (Q14671 828-1176 C935R/Q939A): as the sequence (Q14671 828-1176 N971A/H972P/Q975C) above, with C108R, Q112A, A144N, P145H, C148Q counted along it

## GGCUAGAACUAGUGGAUCCCCCGGCGCCCGGCGGCUCGAGCCCGGGUAAGUGUGAAUAGUCUGCAUGCCGCCGGGCGCCAUGCCUGCAGGUCGACUCUAGAAAACAUG
PUM1 PUF domain R5-RRH
  binding signal: 1.47 log2 enrichment (interaction score)
PUM1 PUF domain R5-GVQ
  binding signal: 2.24 log2 enrichment (interaction score)
PUM1 PUF domain R5-ESE
  binding signal: 2.77 log2 enrichment (interaction score)

## GGCUAGAACUAGUGGAUCCCCCGGCGCCCGGCGGCUCGAGCCCGGGUAAGUGUAUAUAGUCUGCAUGCCGCCGGGCGCCAUGCCUGCAGGUCGACUCUAGAAAACAUG
PUM1 PUF domain R4-APC
  binding signal: 3.17 log2 enrichment (interaction score)
PUM1 PUF domain R4-DHQ
  binding signal: 5.32 log2 enrichment (interaction score)
PUM1 PUF domain R4-CRG
  binding signal: 1.29 log2 enrichment (interaction score)
PUM1 PUF domain R4-HNL
  binding signal: 3.45 log2 enrichment (interaction score)
PUM1 PUF domain R4-DWS
  binding signal: 5.96 log2 enrichment (interaction score)

## GGCUAGAACUAGUGGAUCCCCCGGCGCCCGGCGGCUCGAGCCCGGGUAAGUGUACAUAGUCUGCAUGCCGCCGGGCGCCAUGCCUGCAGGUCGACUCUAGAAAACAUG
PUM1 PUF domain R4-APC
  binding signal: 1.88 log2 enrichment (interaction score)
PUM1 PUF domain R4-DHQ
  binding signal: 2.4 log2 enrichment (interaction score)
PUM1 PUF domain R4-HNL
  binding signal: 2.04 log2 enrichment (interaction score)
PUM1 PUF domain R4-DWS
  binding signal: 2.51 log2 enrichment (interaction score)

## GGCUAGAACUAGUGGAUCCCCCGGCGCCCGGCGGCUCGAGCCCGGGUAAGUGUUAAUAGUCUGCAUGCCGCCGGGCGCCAUGCCUGCAGGUCGACUCUAGAAAACAUG
PUM1 PUF domain R5-RHA
  binding signal: 5.76 log2 enrichment (interaction score)
PUM1 PUF domain R5-LYS
  binding signal: 3.82 log2 enrichment (interaction score)
PUM1 PUF domain R5-GVQ
  binding signal: 2.71 log2 enrichment (interaction score)

## GGCUAGAACUAGUGGAUCCCCCGGCGCCCGGCGGCUCGAGCCCGGGUAAGUGUCAAUAGUCUGCAUGCCGCCGGGCGCCAUGCCUGCAGGUCGACUCUAGAAAACAUG
PUM1 PUF domain R5-RRH
  binding signal: 5.57 log2 enrichment (interaction score)
PUM1 PUF domain R5-RHA
  binding signal: 5.53 log2 enrichment (interaction score)

## GGCUAGAACUAGUGGAUCCCCCGGCGCCCGGCGGCUCGAGCCCGGGUAAGUGUAAGUAGUCUGCAUGCCGCCGGGCGCCAUGCCUGCAGGUCGACUCUAGAAAACAUG
PUM1 PUF domain R3-MRY
  binding signal: 4.3 log2 enrichment (interaction score)
PUM1 PUF domain R3-QCD
  binding signal: 3.09 log2 enrichment (interaction score)
PUM1 PUF domain R3-APD
  binding signal: 6.54 log2 enrichment (interaction score)
PUM1 PUF domain R3-IWD
  binding signal: 4.83 log2 enrichment (interaction score)

## GGCUAGAACUAGUGGAUCCCCCGGCGCCCGGCGGCUCGAGCCCGGGUAAGCGUAAAUAGUCUGCAUGCCGCCGGGCGCCAUGCCUGCAGGUCGACUCUAGAAAACAUG
PUM1 PUF domain R8-RWW
  binding signal: 5.89 log2 enrichment (interaction score)
PUM1 PUF domain R8-QFC
  binding signal: 3.87 log2 enrichment (interaction score)

## GGCUAGAACUAGUGGAUCCCCCGGCGCCCGGCGGCUCGAGCCCGGGUAAGUGUAAAUUGUCUGCAUGCCGCCGGGCGCCAUGCCUGCAGGUCGACUCUAGAAAACAUG
PUM1 PUF domain R1-GYR
  binding signal: 2.71 log2 enrichment (interaction score)

## GGCUAGAACUAGUGGAUCCCCCGGCGCCCGGCGGCUCGAGCCCGGGUAAGUGUAAUUAGUCUGCAUGCCGCCGGGCGCCAUGCCUGCAGGUCGACUCUAGAAAACAUG
PUM1 PUF domain R3-MRY
  binding signal: 1.32 log2 enrichment (interaction score)
PUM1 PUF domain R3-RRA
  binding signal: 3.19 log2 enrichment (interaction score)

## GGCUAGAACUAGUGGAUCCCCCGGCGCCCGGCGGCUCGAGCCCGGGUAAGUGUAAAUAGUCUGCAUGCCGCCGGGCGCCAUGCCUGCAGGUCGACUCUAGAAAACAUG
PUM1 PUF domain R5-RRH
  binding signal: 1.96 log2 enrichment (interaction score)
PUM1 PUF domain R3-APD
  binding signal: 4.44 log2 enrichment (interaction score)
PUM1 PUF domain R8-RWW
  binding signal: 4.93 log2 enrichment (interaction score)
PUM1 PUF domain R4-APC
  binding signal: 4.14 log2 enrichment (interaction score)
PUM1 PUF domain R5-RHA
  binding signal: 2.93 log2 enrichment (interaction score)
PUM1 PUF domain R4-CRG
  binding signal: 4.02 log2 enrichment (interaction score)
PUM1 PUF domain R4-DWS
  binding signal: 2.39 log2 enrichment (interaction score)
PUM1 PUF domain R5-LYS
  binding signal: 3.11 log2 enrichment (interaction score)
PUM1 PUF domain R4-VGY
  binding signal: 2.38 log2 enrichment (interaction score)

## GGCUAGAACUAGUGGAUCCCCCGGCGCCCGGCGGCUCGAGCCCGGGUAAGUGUAAAUCGUCUGCAUGCCGCCGGGCGCCAUGCCUGCAGGUCGACUCUAGAAAACAUG
PUM1 PUF domain R1-GYR
  binding signal: 4.99 log2 enrichment (interaction score)
PUM1 PUF domain R1-KYQ
  binding signal: 4.96 log2 enrichment (interaction score)
